The results in this text go back to PubChem BioAssay AID868 (SRMLSC, 2007).

The campaign covered roughly 190,000 compounds. About 3,500 (1.8%) were called active. Many of the other results were omitted from the sample, so actives are more common in it than they were. Unmarked numbers belong to inactive results.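 How the source made its calls: active means inhibition above a set limit, 3 SD over mean compound inhibition (cut at about 8.4% in these data); inactive means the rest.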

This test in a line: inhibitors of the yeast RAM network, primary screen, dse1pr::URA3 reporter, 5-FOA selection (AID 868).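 Further: 0% = DMSO-only wells with no growth and 100% = 10 µM 1-NA-PP1 full growth.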 The following applies: S. cerevisiae dse1pr::URA3 reporter, 5-FOA growth OD615, 2 d; at 50 µM; hits give high values; analog-sensitive cbk1-as2 kinase mutant strain.
By inhibition is commonly meant the relative decrease from the control value, in per cent. Turning to `Cc1ccc(S(=O)(=O)NC(C(=O)N2CCOCCOCCOCCOCC2)c2ccccc2)cc1` (configuration not stated), the inhibition is 2%.
For `CC(C)=CCCC1(C)C=Cc2c(ccc3c2[nH]c2cc(O)c(C)cc23)O1` (configuration not stated) the value was 21.4% (active); for `CCN1CCc2c(C#N)c(NCc3ccccc3)nc(NCCO)c2C1`, 1.86%.
For the compound `O=C1CCCC2=C1C(c1ccccc1)n1c(s/c(=C/c3cccc(F)c3)c1=O)=N2` (configuration not stated), the inhibition was 3.98%.
For `CC(=O)Nc1ccc(SCC(=O)Nc2ccccc2Oc2ccccc2)cc1` the value was 1.01%.
Next, `CCNc1nc(-c2cc3ccccc3o2)cs1`: 2.09%; `O=C(NCc1ccccc1)[C@H]1C[C@@H]1[C@H](NP(=O)(c1ccccc1)c1ccccc1)c1ccccc1`: 19% (active); `Clc1ccccc1CSc1nnc(-c2ccco2)c(-c2ccco2)n1`: 16% (active).
For `O=C(c1ccncc1)c1ccc([N+](=O)[O-])cc1` the value was 0.73%; for `O=C(NCCCNc1ccc([N+](=O)[O-])cc1Cl)c1ccccc1F`, 1.43%; for `N#CC(=C1SC=CS1)c1nc(-c2ccccc2)cs1`, 3.35%.
Consider `CCOc1cc(C2C(C(=O)OC(C)C)=C(C)NC3=C2C(=O)CCC3)cc([N+](=O)[O-])c1O` (configuration not stated), for which the inhibition is 3.44%.
Regarding `Cc1cc(C2=NNC(=Nc3ccc(S(=O)(=O)N4CCOCC4)cc3)SC2)c(C)n1CC1CCCO1` (configuration not stated), the inhibition is 5.9%.
As for `CCc1c(C)nc2c(OC)cccc2c1Cl`, the inhibition is 0.88%.
For `Cc1ccc(N2C(=O)C3CC3C2=O)cc1` (configuration not stated) the value was 0%; for `CCOc1ccc(C(=O)Nc2cccc(-c3ccc4nncn4n3)c2)cc1`, 3.23%.
For `Cc1cnc(NC(=O)CSc2nnc(-c3ccc(Cl)cc3Cl)n2N)s1` the value was 2.06%.
As for `CC(=O)NC(Cc1ccc(F)c(F)c1)C(=O)NC1CCN(C(=O)c2ccc(C)cc2)CC1` (configuration not stated), the inhibition is 0.5%.
For `CCNC(=O)CSc1nc(-c2ccccc2)cs1` the value was 0.79%; for `COc1ccc(C)cc1NC(=S)Nc1ccccc1SC`, 0.14%; for `CC(=O)c1cc(-c2ccccc2)n(CCC(=O)NC2CCCCCC2)c1C`, 8.76% (active).
In the case of `NS(=O)(=O)c1cccc(NC(=O)COC(=O)/C=C/c2ccco2)c1`, the inhibition is 0.38%.
Next, `O=C(/C=C/c1ccc(Cl)c([N+](=O)[O-])c1)c1cccnc1`: 1.34%; `CN1CCN(c2ccc(S(=O)(=O)N3CCCCC3)cc2NC(=O)Cc2ccccc2F)CC1`: 1.32%.
On to `COc1ccc(CCNc2nc(-c3cccc(NC(C)=O)c3)cs2)cc1OC`, for which the inhibition is -0.26%.
`Cc1ccc(-n2nc(C)c(/C=N/NC(=O)c3cccs3)c2Cl)cc1`: the inhibition was 5.29%.
Next, `O=C(NCc1ccc(Cl)cc1)NCc1ccc(Cl)cc1`: 2.41%; `CC(/C=N/NC(=O)c1cc(-c2ccc3ccccc3c2)n[nH]1)=C\c1ccco1`: 2.36%; `CC(C)(C)n1nnnc1C(c1cccs1)N(Cc1cccnc1)CC1CCCO1` (configuration not stated): 4.18%.
Next, `Cc1nccn1CCCNC(=O)CC1C(=O)NCCN1Cc1ccc(Cl)c(F)c1` (configuration not stated): -1.07%.
Next, `O=C(CSc1nncs1)NC1CCCc2ccccc21` (configuration not stated): 0.4%; `Cc1cccc(-n2c(SCC(=O)Nc3cccc(S(=O)(=O)NC4=NCCCCC4)c3)nc3ccccc3c2=O)c1C`: 11.7% (active).
As for `O=C1OC(OC(=O)c2ccccc2Br)C(N2CCOCC2)=C1Cl` (configuration not stated), the inhibition is 1.63%.
For `O=c1cnnc(Nc2ccccc2F)[nH]1` the value was 0.79%; for `CC(C)(C)[C@H]1C=C(C(=O)NCc2ccccc2)O[C@@H](OCc2ccc(CO)cc2)C1`, 3.51%.
Next, `O=C(CN1CCOCC1)Nc1c(Cl)cc(Cl)cc1Cl`: -0.37%.
Consider `COc1ccc(CC(=O)NC(C)CCc2ccccc2)cc1` (configuration not stated), for which the inhibition was 0.14%.
Next, `O=C(COc1ccccc1)Nc1ccc(N2CCN(C(=O)c3cccs3)CC2)cc1`: 6.82%; `Cc1ccc(Cl)cc1N1CCN(C(=O)c2cccc3c(=O)c(C)c(-c4ccccc4)oc23)CC1`: 8.43% (active).
Next, `CCN(CCn1cccn1)Cc1nc(-c2ccc(C(=O)OC)cc2)no1`: 0.13%; `COc1ccc(C(=O)/C=C/c2ccc(OC3CSC3)cc2)cc1`: 9.21% (active).
Next, `CCOc1ccc(Oc2nc(C)cc(OC)n2)nn1`: 0.41%; `Cc1ccc(S(=O)(=O)c2c(N)n(C)c3nc4ccccc4nc23)cc1`: 12.3% (active); `Cc1nn(-c2ccccc2)c(C)c1NC(=O)CCl`: 3.63%.
As to `CSCC(=O)N1CCCC(C(=O)c2cc(F)ccc2F)C1` (configuration not stated), the inhibition was 0.37%.
Consider `CCCCn1ccnc1C(=O)c1cccc(S(=O)(=O)N2c3ccccc3CC2C)c1` (configuration not stated), for which the inhibition is 11.4% (active).
For `Cc1nn(-c2ccccc2)c(Cl)c1C(=O)Nc1ccccc1`, the inhibition is 6.51%.
For `C=CCn1c(N)c(S(=O)(=O)c2cccs2)c2nc3ccccc3nc21`, the inhibition was 1.69%.
For `O=C(CCC(=O)OCc1cccc(C(=O)Oc2ccccc2)c1)Nc1cccc2ccccc12` the value was 15.2% (active).
For `CN1CCN(c2ccc(NC(=O)COc3ccc(Cl)cc3Cl)cc2)CC1` the value was 1.03%.
`CCOC(=O)Cc1ncccc1C(=O)Nc1ccc(OC(F)(F)F)cc1`: the inhibition was -0.27%.
Turning to `Cc1ccc(NC(=O)c2ccn(C(=O)Nc3ccccc3)n2)c(C)c1`, the inhibition is 1.13%.
Turning to `C=CCn1cc(-c2cccc(C(F)(F)F)c2)cc(C#N)c1=O`, the inhibition was 1.24%.
For `Cc1cc2[nH]ncc2cc1NC(=S)NC(=O)c1ccccc1` the value was 3.3%; for `CCN=C1S/C(=C\c2cc(Br)ccc2OCC(=O)OCC)C(=O)N1CC`, 11.5% (active).
With `COc1cc2ccccc2cc1C(=O)Nc1ccc(S(=O)(=O)Nc2cc(C)on2)cc1`, the inhibition was 9.69% (active).
`Cc1ccc(C2CC(c3cccc(NS(C)(=O)=O)c3)=NN2S(C)(=O)=O)cc1` (configuration not stated): the inhibition is 0.38%.
Turning to `COc1ccc(CC(=O)NCc2nnc(SCC(=O)Nc3nccs3)n2C)cc1`, the inhibition is 6.82%.
For `O=C(CSCC(=O)Nc1cccc([N+](=O)[O-])c1)Nc1ccccc1`, the inhibition is 0.64%.
For `CC(=O)Nc1cccc(Oc2cc(C#N)c(C#N)cc2N2CCOCC2)c1`, the inhibition was 0.91%.
Next, `CCC/C=C(\CCC)C(NC(=O)Cc1ccccc1)c1ccc(C(=O)OC)cc1` (configuration not stated): 8.71% (active); `CC(=O)c1ccc(NC(=S)NC(=O)CC(C)C)cc1`: 0.87%.
